Shown is part of a subset that was picked to be rich in hits.
DUX4 txn inh: inhibitors of DUX4-driven ZSCAN4 reporter expression, primary screen, 293T cells, Gaussia and Italica luciferase. activity change, negative = inhibition, % (concentration not given with the values). 37,000 tested, 0.8% active. 293T-iDUX4 ZSCAN4-Gaussia luciferase reporter, 24 h; stronger effect = lower value;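 active = mean inhibition of at least 10% in the main channel, exceeding the control channel by a set limit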;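 note: 0% = median of neutral control wells and -100% = median of positive control wells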
* marks the source's active call; other numbers are inactive results; ! = not active in a repeat.

SMILES	DUX4 txn inh
N#Cc1ccc(-c2ccc(C3[C@@H]4CN(Cc5ccccc5F)C[C@H]3N4)cc2)cc1 (some centres not stated)	-43.6*!
COCC#Cc1ccc([C@@H]2[C@H]3CN(Cc4cccnc4)CCCCN3[C@H]2CO)cc1	5.9
COc1ccccc1CN1[C@@H]2CNC[C@H]1C2c1ccc(-c2ccc(C#N)cc2)cc1 (some centres not stated)	0.8
CCCNC(=O)N1C[C@H](C)[C@H](OC)CN(C)C(=O)c2cc(NS(C)(=O)=O)ccc2OC[C@@H]1C	-0.7
COc1cccc(-c2ccc3c(c2)O[C@@H](CN(C)C(=O)c2ccccc2F)[C@@H](C)CN([C@H](C)CO)S3(=O)=O)c1	1.7
CO[C@@H]1CN(C)C(=O)c2cc(NC(=O)C3CCCC3)ccc2OC[C@H](C)N(C(=O)CC2CC2)C[C@H]1C	0.2
CN1[C@@H]2Cn3c(ccc(-c4ccccc4)c3=O)[C@H]1[C@@H](C(=O)NCCCN1CCOCC1)[C@@H]2CO	10.3
CO[C@H]1CC[C@@H]2CCN(C)C(=O)C[C@@H](c3ccccc3)CN(C)C(=O)c3cc(C#N)ccc3OC[C@H]1O2	-4.9
C[C@H]1CN([C@@H](C)CO)C(=O)c2c(c3ccccc3n2C)-c2ccccc2CO[C@@H]1CN(C)Cc1ccc(C(F)(F)F)cc1	-48.5*
CCS(=O)(=O)N1CC2(CN(Cc3ccccc3F)[C@@H](CO)c3[nH]c4cc(OC)ccc4c32)C1	-45.9*
C[C@@H]1CN([C@H](C)CO)C(=O)c2c(c3ccccc3n2C)-c2ccccc2CO[C@@H]1CN(C)Cc1cccc(C(F)(F)F)c1	-5.2
Cc1ccccc1S(=O)(=O)N1CCCCN2[C@H](CO)[C@@H](c3ccc(-c4cccnc4)cc3)[C@H]2C1	-5.1
Cc1ccccc1-c1ccc([C@@H]2[C@@H](CO)N3CCCCN(C(=O)NC4CCCC4)C[C@H]23)cc1	-8.6
O=C(Nc1ccc(F)cc1)N1C[C@H]2[C@@H](c3ccccc31)[C@H](CO)N2C(=O)c1ccccc1	-0.2
O=C(Cc1cccnc1)N1CC2(C1)[C@H](c1ccccc1)[C@@H](CO)N2C(=O)C1CCC1	6.8
O=C(Cc1ccccc1)N1CC[C@@H]2[C@@H](CO)Nc3ccc(-c4cccc(F)c4)cc3[C@@H]21	6.6
OC[C@H]1[C@H](c2ccccc2)C2(CN(Cc3ccccc3F)C2)N1Cc1ccccc1F	-34.6*
COc1ccc2c3c([nH]c2c1)[C@H](CO)N(Cc1ccc(Cl)cc1)CC31CCN(C(=O)CN(C)C)CC1	11.3
COc1ccc2c3c([nH]c2c1)[C@@H](CO)N(Cc1ccccc1F)CC31CN(C)C1	-9.2
C/C=C/c1ccc([C@@H]2[C@H](CO)N3CCCCN(C(=O)Nc4ccc(OC)cc4)C[C@@H]23)cc1	18.3
O=C(CN1CCOCC1)N1CCCCN2[C@H](C1)[C@@H](c1ccc(/C=C/c3ccccc3)cc1)[C@@H]2CO	-6.7
C[C@H](CO)N1C[C@H](C)[C@H](CN(C)CC2CCCCC2)Oc2ccc(NC(=O)Cn3cnnn3)cc2CC1=O	1.4
COc1ccccc1CN1[C@H](CO)[C@@H](c2ccccc2)C12CN(C(C)=O)C2	3.8
O=C(C[C@H]1CC[C@H](NC(=O)C2CCOCC2)[C@H](CO)O1)Nc1nccs1	3.8
O=S(=O)(Cc1ccccc1)N1CCCCN2[C@H](CO)[C@H](c3ccc(-c4ccc(F)cc4)cc3)[C@@H]2C1	-6.9
SMILES	DUX4 txn inh
COc1cccc(S(=O)(=O)N2C[C@@H]3N[C@H](C2)C3c2ccc(-c3ccccc3F)cc2)c1 (some centres not stated)	-68.6*!
Cc1ccc(CN2CC(=O)N3[C@H](C2)[C@H](c2ccc(-c4ccccc4F)cc2)[C@@H]3CO)cc1	1.7
C[C@@H]1CN([C@H](C)CO)C(=O)c2cc(C3=CCCC3)cnc2O[C@@H]1CN(C)C(=O)Nc1ccc(C(F)(F)F)cc1	5.5
COc1ccccc1C#Cc1ccc2c(c1)[C@H]1[C@H](CCN1C(=O)CN1CCOCC1)[C@@H](CO)N2	1.6
COc1ccc(S(=O)(=O)N2CCCCN3[C@H](CO)[C@@H](c4ccc(C5=CCCC5)cc4)[C@@H]3C2)cc1	0.8
CC=Cc1ccc2n(c1=O)C[C@H]1[C@H](CO)[C@@H](C(=O)NCCC)N(Cc3cccnc3)[C@@H]21 (mixture of isomers)	-0.4
O=C(Nc1ccccc1)N1C[C@@H]2N[C@H](C1)C2c1ccc(-c2cccnc2)cc1 (some centres not stated)	-52.2*
COCC(=O)N1CC2(CCN(Cc3ccccc3Cl)CC2)c2c([nH]c3cc(OC)ccc23)[C@H]1CO	-4.8
C[C@H]1CN([C@@H](C)CO)C(=O)CCCn2cc(nn2)CO[C@@H]1CN(C)Cc1cccc(C(F)(F)F)c1	0.8
O=S(=O)(c1ccc(F)cc1)N1[C@@H]2CNC[C@H]1C2c1ccc(-c2cccnc2)cc1 (some centres not stated)	4.9
CN(C)C(=O)c1ccc(-c2ccc(C3[C@@H]4CN(S(=O)(=O)c5ccccc5F)C[C@H]3N4)cc2)cc1 (some centres not stated)	0.8
C[C@@H]1CN([C@H](C)CO)C(=O)c2c(c3ccccc3n2C)-c2ccccc2CO[C@H]1CN(C)S(=O)(=O)c1ccc(F)cc1	-29.1*
CO[C@H]1CN(C)C(=O)c2ccc(NC(=O)c3ccc(F)cc3)cc2OC[C@@H](C)N(C(=O)CN(C)C)C[C@@H]1C	-0.9
C[C@@H]1CN([C@@H](C)CO)C(=O)c2c(c3ccccc3n2C)-c2ccccc2CO[C@@H]1CN(C)C(=O)c1cc(Cl)cc(Cl)c1	-42.2*
C/C=C/c1ccc([C@@H]2[C@H](CO)N(C(=O)c3cnccn3)C23CN(C(=O)C2CC2)C3)cc1	11.5
COc1cccc(CN2CC3(C2)[C@H](c2ccccc2)[C@@H](CO)N3Cc2ccccc2OC)c1	-35.9*
O=S(=O)(c1cccc(F)c1)N1CC[C@@H]2[C@H]1c1cc(-c3cccc(F)c3)ccc1N[C@@H]2CO	-3.7
COc1ccc2c3c([nH]c2c1)[C@H](CO)N(C(=O)Nc1ccc(F)cc1)CC31CN(CC2CC2)C1	1.9
COc1ccc2c3c(n(C)c2c1)[C@H](CO)N(C(=O)Cc1ccccn1)CC31CN(C)C1	18.0
COc1cccc(-c2ccc(C3[C@H]4CNC[C@@H]3N4S(=O)(=O)Cc3ccccc3)cc2)c1 (some centres not stated)	3.8
COc1ccccc1NC(=O)N1C[C@@H](O)COC[C@H]2O[C@H](CC(=O)NCCc3ccccc3)CC[C@@H]21	14.1
COc1ccc(S(=O)(=O)Nc2ccc3c(c2)C(=O)N([C@@H](C)CO)C[C@H](C)[C@H](CN(C)C(=O)Nc2cccc4ccccc24)OCCCC[C@@H](C)O3)cc1	1.9
OC[C@@H]1[C@@H](c2ccc(C#Cc3ccccc3F)cc2)[C@H]2CN(Cc3cncnc3)CCCCN12	-0.2
O=C(C[C@@H]1CC[C@H]2[C@@H](COC[C@H](O)CN2C(=O)Nc2ccc(F)cc2)O1)NCCCN1CCOCC1	8.4
Cn1cnc(S(=O)(=O)N2CC[C@@H]3[C@H]2c2cc(C#Cc4ccccc4)ccc2N[C@@H]3CO)c1	-7.4
N#Cc1cccc(-c2ccc(C3[C@@H]4CN(C(=O)C5CCOCC5)C[C@H]3N4)cc2)c1 (some centres not stated)	1.1
COc1cccc(S(=O)(=O)Nc2ccc3c(c2)[C@@H]2C[C@H](CC(=O)N4CCCCC4)O[C@@H](CO)[C@@H]2O3)c1	6.6

Source: PubChem BioAssay
